Screens from PubChem.
A selection: hits, their analogues and other compounds. The true share with any hit is near 3.6%.
IkB sig inh = suppresses IkB signaling in ABC-DLBCL reporter cells; ABC-DLBCL IkBa-CBG/CBR dual luciferase ratio, 4 h; response scale: scaled: untreated 0%, proteasome inhibitor 100%; Potency, µM (top dose mostly 57.1 µM), inactives show at the highest dose IkBa stabilization activation; actives 0.04% (n = 110,000); AID 445; active = well fitted curve in the direction sought with a large enough effect in the signal ratio, not every such curve was filed as active; inconclusive = small, poorly fitted or top-dose-only effect, or a change in a side signal; the % refers to the signal ratio;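 also: potency is read from the fitted curve at half-maximal effect; the direction sought is a rising ratio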
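Curves were fitted separately to fusion (green), unfused (red) and ratio luminescence, then classed by r2, magnitude and activity. Cells: OCI-Ly3, 4 h compound plus doxycycline at 37C; 10 uM MG-132 defined full response.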
Tau fil binding = binds recombinant human tau filaments; recombinant tau filaments, thioflavin S fluorescence, 15 h; filaments grown with octadecylsulfate alongside compound; actives 2% (n = 71,000); P10636; Potency, µM (series often up to 57.1 µM), for the others: at the highest dose activity change, negative = inhibition; AID 596;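 also: potency is read from the fitted curve at half-maximal effect; % is scaled to controls: 0 for no effect and ±100 for the full control effect; actives lower thioflavin S fluorescence by blocking filaments or displacing dye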
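Recombinant tau protein (human, 1 uM final) plus 30 uM ODS in HEPES pH 7.4 with NaCl, DTT and thioflavine S. Compound present from the start; fluorescence at 510 nm after 15 h, 37 C.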
Hsp90 Hop PPI = changes Hsp90-Hop TPR2A binding signal, up or down | AlphaScreen TPR2A-His6 binding biotin-Hsp90 C-terminal peptide | Potency, µM (series often up to 57 µM), for the others: at the highest dose activity change, negative = inhibition | actives 0.44% (n = 71,000) | AID 595; active = well fitted curve in either direction with a large enough effect; inconclusive = small, poorly fitted or top-dose-only effect, or another doubt; also: potency is read from the fitted curve at half-maximal effect; % is scaled to controls: 0 for no effect and ±100 for the full control effect
ALOX15 inhib = inhibitors of human 15-lipoxygenase (ALOX15); P16050; purified 15hLO-1, xylenol orange hydroperoxide absorbance; Potency, µM (series often up to 57.1 µM), without a hit: at the top dose activity change, negative = inhibition, actives largely listed as inhibitors; actives 1.4% (n = 74,000); AID 887; also: potency is read from the fitted curve at half-maximal effect; % is scaled to controls: 0 for no effect and ±100 for the full control effect; nearly all actives have a fitted effect of over 55% in size
Target sequence (P16050 whole entry, looked up): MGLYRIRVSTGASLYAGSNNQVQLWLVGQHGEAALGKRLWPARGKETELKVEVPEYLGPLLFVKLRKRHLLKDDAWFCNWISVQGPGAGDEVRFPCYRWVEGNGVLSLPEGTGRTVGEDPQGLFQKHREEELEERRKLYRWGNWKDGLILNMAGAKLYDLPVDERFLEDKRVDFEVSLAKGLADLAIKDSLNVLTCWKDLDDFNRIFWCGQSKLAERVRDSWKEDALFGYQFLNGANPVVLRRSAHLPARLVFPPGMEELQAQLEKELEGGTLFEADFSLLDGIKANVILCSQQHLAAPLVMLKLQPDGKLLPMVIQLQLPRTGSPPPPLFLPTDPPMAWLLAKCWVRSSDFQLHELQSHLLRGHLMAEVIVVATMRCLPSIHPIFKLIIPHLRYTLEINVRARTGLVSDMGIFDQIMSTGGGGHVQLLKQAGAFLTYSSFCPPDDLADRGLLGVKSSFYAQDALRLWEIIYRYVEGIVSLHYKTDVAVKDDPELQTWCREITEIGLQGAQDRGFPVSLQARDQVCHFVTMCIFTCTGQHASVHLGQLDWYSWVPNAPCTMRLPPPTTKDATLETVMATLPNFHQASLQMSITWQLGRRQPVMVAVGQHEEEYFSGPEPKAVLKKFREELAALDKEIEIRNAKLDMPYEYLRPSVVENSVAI
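Purified human 15hLO-1 (40 nM) in 25 mM Hepes pH 7.5, 0.01% Triton X-100, preincubated 15 min RT with compound, then 50 uM arachidonic acid for 6 min. Hydroperoxide read by ferrous/xylenol orange, 30 min; 573/405 nm absorbance ratio gave progress.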
CRE-bla Fsk = modulators of forskolin-stimulated CRE signaling in CHO cells; actives 2.5% (n = 71,000); CHO CRE-bla reporter (cAMP response element driving beta-lactamase), forskolin EC10, beta-lactamase ratio; AID 662; Potency, µM (titrated, usually from 38.2 µM), without a hit: top-dose activity change, negative = inhibition, most hits filed as activators; active = well fitted activation curve with a large enough effect in the signal ratio, with a control signal flat, not every such curve was filed as active; inconclusive = small, poorly fitted or top-dose-only effect, or effect the other way, or a change in a side signal; the % refers to the signal ratio; also: potency is read from the fitted curve at half-maximal effect; % of control where 0% means no effect
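Modulation of forskolin signalling: compounds in titration series added with EC10 NKH 477 to CHO cells carrying a CRE-driven beta-lactamase reporter, 3 h, 37C. CCF4 FRET ratio (460/530 nm, ex 405 nm) gives %activity and AC50.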
CHO tox 24h = reduces CRE-bla CHO cell viability after 24 hours | CRE-bla CHO viability, ATP luminescence, 24 h | activity, negative = viability loss, % at 46.1 µM | 120 tested, under 10 active | shares compounds with CRE-bla Fsk | AID 905
CHO via 40h = reduces CRE-bla CHO cell viability after 40 hours; shares compounds with CRE-bla Fsk; Potency, µM, inactives show max response, usual class: inhibitors; AID 906; 120 tested, under 10 active; CRE-bla CHO viability, ATP luminescence, 40 h
CREB luc CRC = confirmation of CRE signaling potentiators in HEK293 CREB reporter cells. shares compounds with CRE-bla Fsk. HEK293 CRE-luc2P, NKH477 EC10 potentiation, luminescence, 4 h. Potency, µM (series often up to 38.3 µM), for the others: top-dose activity, positive = activation, actives largely listed as activators. actives 80% (n = 120)
* marks the source's active call; other numbers are inactive results; ? = inconclusive; / = no result shown; [ ] = another dose, or the depositor's remark. Unless noted, calls follow the shape of the dose curve; as a rule, active = well fitted curve in the direction sought with a large enough effect; inconclusive = small, poorly fitted or top-dose-only effect, or another doubt; inactive = no such curve, though single readings can be large; an effect the other way counts as inactive or inconclusive.

SMILES | IkB sig inh | Tau fil binding | Hsp90 Hop PPI | ALOX15 inhib | CRE-bla Fsk | CHO tox 24h | CHO via 40h | CREB luc CRC
N[C@H](Cc1c[nH]c2ccccc12)P(=O)(O)O | 0%[11.4 µM] | 7%[11.4 µM] | 4%[11 µM] | 1%[11.4 µM] | -9%[7.6 µM] | / | / | /
COc1ccc(OC)c(NC(=O)Cn2cc(C(=O)c3ccccc3F)c3ccccc32)c1 | 3% | / | / | / | / | / | / | /
CC(C)C(=O)N1CCN(CCN=Cc2c(O)n(C)c(=O)n(C)c2=O)CC1 | / | / | / | / | / | 0 | -4% | -1%
N#CSCSC#N | ? | 2% | -8% | 4% | ? | / | / | /
CN(C)C=C1C(=O)N(C2CCCCC2)C(=O)N(C2CCCCC2)C1=O | ? | -6% | -3% | 38% | -10% | -28 | ? | ?
Cn1c(C(=O)N2CCC3(CC2)OCCO3)cc2c(=O)n(C)c3ccccc3c21 | -1% | 5% | -2% | 5% | ? | -7 | -7% | 14µM*
C/C=C1\C[C@H](C)[C@](O)(CO)C(=O)OCC2=CCN3CC[C@@H](OC1=O)[C@@H]23 | 0%[11.4 µM] | -22% | -7% | / | ? | / | / | /
COc1cc2c(c(OC)c1OC)-c1ccc(OC)c(=O)cc1[C@@H](NC(C)=O)CC2 | ? | 4% | 0% | 2% | 1.3µM* | -19 | -11% | ?
COc1ccc(Cl)cc1NC(=O)CSc1ncnc2c1oc1ccccc12 | 1% | 7% | -3% | 4% | 0.1µM* | -8 | -13% | 1.3µM*
CC1=C2[C@@H]3OC(=O)[C@H](C)[C@H]3CC[C@@]2(C)C=CC1=O | -1%[11.4 µM] | 5% | -3% | / | -4% | / | / | /
